Reference: PubChem BioAssay (EPA / NIEHS)
“And” between values parts separate entries of the source, which are not always exact repeats. Equal entries are not always repeated. Some compounds were tested as several samples or in several runs, with calls that do not always agree. The source made the active and inactive calls. Rule for the calls: active = hit-call score of the fitted dose curve at least 0.9, where 1 is the maximum; inactive = score below 0.9.

Columns and labels:
[1] = ATG_CMV_CIS: Attagene CIS-FACTORIAL HepG2 Assay for human CMV (Internal Marker) (AID 2282928); details: HepG2 CMV promoter reporter, transcription factor profiling; actives raise or lower the signal;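 note: endpoint acts as a background internal control marker rather than a target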
Method in brief: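 Readout: fluorescent reporter cDNA fragments separated by capillary electrophoresis after RT-PCR and HpaI cut. Cells: HepG2 carrying transfected cis-promoter reporter constructs, dosed 24 h. Endpoint serves as background internal-marker control, fit bidirectionally versus DMSO.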

[2] = ATG_DR4_LXR_CIS: Attagene CIS-FACTORIAL HepG2 Assay for human Liver X Receptor (LXR), DR4 submotif (AID 2282929); details: HepG2 Attagene DR4 cis-reporter, mRNA transcription; AC50: actives raise or lower the signal unless noted; outcome: actives raise or lower the signal unless noted
Method in brief: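 Measures endogenous transcription factor activity via a DR4-driven reporter transcript in human HepG2 cells. Compounds incubated 24 h; mRNA quantified by RT-PCR and capillary electrophoresis, analysed as gain or loss of signal versus DMSO.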

[3] = ATG_AP_1_CIS: Attagene CIS-FACTORIAL HepG2 Assay for human Activator Protein 1 (AP-1) (AID 2282931); details: HepG2 Attagene cis-factorial AP-1 reporter mRNA; actives raise or lower the signal
Method in brief: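 Bidirectional concentration-response fitting against DMSO controls. Underlying signal: reporter mRNA from cis-promoter constructs in transiently transfected HepG2, measured after 24 h by RT-PCR and capillary electrophoresis.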

[4] = ATG_AP_2_CIS: Attagene CIS-FACTORIAL HepG2 Assay for human Activator Protein 2 (AP-2) (AID 2282932); details: HepG2 AP-2 cis-reporter, Attagene transcription factor profiling; AC50: actives raise or lower the signal unless noted; outcome: actives raise or lower the signal unless noted
Method in brief: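 Cells (HepG2) transfected with promoter-driven reporter constructs, treated 24 h. Total RNA reverse-transcribed, reporter cDNA PCR-amplified, FAM-labelled by primer extension, digested, resolved by capillary electrophoresis. Activity fitted both directions versus DMSO.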

[5] = ATG_BRE_CIS: Attagene CIS-FACTORIAL HepG2 Assay for human Bone Morphogenetic Protein (BMP) Response Element (BRE) (AID 2282933); details: HepG2 BMP response element reporter, Attagene transcription factor profiling; actives raise or lower the signal
Method in brief: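 Multiplexed cis-reporter assay, HepG2, 24 h exposure. mRNA from reporter units quantified via RT-PCR/CE; DMSO baseline; bidirectional curve fit.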

[6] = target: Retinoic acid receptor alpha (Homo sapiens) (UniProt P10276); assay: ATG_DR5_RAR_CIS: Attagene CIS-FACTORIAL HepG2 Assay for human Retinoic Acid Receptor Alpha (RARE), DR5 submotif (AID 2282934); details: HepG2 Attagene cis-factorial RARE DR5 reporter, mRNA; actives raise or lower the signal;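 for AC50: reporter responds to endogenous RAR alpha beta and gamma in HepG2 not RARA alone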
Method in brief: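 Endpoint fitted in both directions relative to DMSO as negative control. It reflects DR5 cis-element reporter mRNA induction in transiently transfected HepG2 cells, measured 24 h after dosing through RT-PCR and fluorescent capillary electrophoresis.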

[7] = target: Transcription factor E2F1 (Homo sapiens) (UniProt Q01094); assay: ATG_E2F_CIS: Attagene CIS-FACTORIAL HepG2 Assay for human E2F Transcription Factor 1 (AID 2282935); details: HepG2 Attagene cis-reporter, E2F reporter RNA transcripts; actives raise or lower the signal
Method in brief: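 First, HepG2 cells were transfected with reporter transcription units. Next, they were dosed for 24 h. Then RNA was isolated, converted to cDNA, PCR-amplified, FAM-labeled, HpaI-digested and analyzed by capillary electrophoresis.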

[8] = ATG_E_Box_CIS: Attagene CIS-FACTORIAL HepG2 Assay for human Enhancer Box (E-box) (AID 2282936); details: HepG2 E-box cis-reporter transcription, actives raise or lower the signal
Method in brief: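 Endogenous transcription factor activity was sensed in human HepG2 liver cells through transfected cis-promoter reporter units. After 24 h of dosing, total RNA was reverse-transcribed and reporter cDNA resolved by capillary electrophoresis.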

[9] = ATG_EGR_CIS: Attagene CIS-FACTORIAL HepG2 Assay for human Early Growth Response 1 (EGR1) (AID 2282938); details: HepG2 Attagene CIS-FACTORIAL EGR reporter mRNA; actives raise or lower the signal
Method in brief: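 Cell-based multiplex transcription assay: HepG2 carrying transfected cis-element reporter units, 24 h chemical treatment. Fluorescence from capillary electrophoresis of RT-PCR products gives mRNA levels; fitting is bidirectional relative to DMSO.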

[10] = ATG_M_19_CIS: Attagene CIS-FACTORIAL HepG2 Assay for M19 Transcription Factor (Internal Marker) (AID 2282939); details: HepG2 Attagene CIS-FACTORIAL M19 internal marker reporter; actives raise or lower the signal
Method in brief: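 Signals come from fluorescence of labelled reporter-specific PCR fragments resolved by capillary electrophoresis, following 24 h treatment of HepG2 cells transfected with cis-promoter reporter units; activity was fitted in both directions relative to DMSO.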

[11] = ATG_ERE_CIS: Attagene CIS-FACTORIAL HepG2 Assay for Estrogen Response Element (ERE) (AID 2282940); details: HepG2 ERE cis-reporter, Attagene RNA transcript; actives raise or lower the signal
Method in brief: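 Fluorescence of capillary-separated, FAM-labelled reporter cDNA fragments indicates reporter mRNA levels in HepG2 cells exposed to chemicals for 24 h. Transient transfection with cis-regulated units; data fitted in both directions against DMSO.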

[12] = ATG_Ets_CIS: Attagene CIS-FACTORIAL HepG2 Assay for human Erythroblast Transformation Specific (ETS) (AID 2282941); details: HepG2 ETS cis-reporter transcription; AC50: actives raise or lower the signal unless noted; outcome: actives raise or lower the signal unless noted
Method in brief: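 RT-PCR/capillary electrophoresis fluorescence read-out of reporter mRNA; HepG2 transient multi-reporter transfection; 24 h compound exposure; gain or loss of signal fitted bidirectionally relative to DMSO.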

[13] = target: Hepatocyte nuclear factor 3-beta (Homo sapiens) (UniProt Q9Y261); assay: ATG_FoxA2_CIS: Attagene CIS-FACTORIAL HepG2 Assay for human Forkhead box A2 (FOXA2) (AID 2282942); details: HepG2 cis-reporter transcription factor activity, 24 h; actives raise or lower the signal
Method in brief: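 In transiently transfected human HepG2 cells, promoter-driven reporter mRNA levels after 24 h chemical exposure are determined via RT-PCR with capillary electrophoresis. DMSO serves as baseline for bidirectional fitting.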

[14] = ATG_FoxO_CIS: Attagene CIS-FACTORIAL HepG2 Assay for human Forkhead box O (FoxO) (AID 2282943); details: HepG2 Attagene cis-reporter, FoxO element, mRNA; actives raise or lower the signal
Method in brief: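 Values reflect reporter mRNA induction or loss in HepG2 cells 24 h post-dosing, fitted bidirectionally with DMSO as negative control and baseline. Detection used RT-PCR and fluorescence capillary electrophoresis.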

[15] = ATG_GATA_CIS: Attagene CIS-FACTORIAL HepG2 Assay for human GATA Binding Protein (AID 2282944); details: HepG2 GATA cis-element reporter, Attagene multiplex mRNA; actives raise or lower the signal
Method in brief: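 After transfecting HepG2 cells with multiple cis-regulated reporter units, chemicals are dosed for 24 h; isolated RNA undergoes RT-PCR and fluorescent labeling before capillary electrophoresis, with activity expressed against DMSO.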

[16] = ATG_GLI_CIS: Attagene CIS-FACTORIAL HepG2 Assay for human Zinc Finger Protein GLI1 (AID 2282945); details: HepG2, Attagene cis-factorial reporter mRNA, GLI element; actives raise or lower the signal
Method in brief: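 HepG2 cells transiently transfected with cis-promoter multiplexed reporter units report endogenous transcription factor activity. After 24 h chemical exposure, reporter mRNA was quantified by RT-PCR, 6-FAM labelling, HpaI digestion and capillary electrophoresis, with bidirectional fitting against DMSO.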

[17] = target: Bile acid receptor (Homo sapiens) (UniProt Q96RI1); assay: ATG_IR1_CIS: Attagene CIS-FACTORIAL HepG2 Assay for human Nuclear Receptor Subfamily 1 Group H Member 4 (NR1H4), IR1 submotif (AID 2282946); details: IR1 reporter transcription, actives raise or lower the signal
Method in brief: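 Readout: reporter transcript levels by RT-PCR with fluorescent capillary electrophoresis, from HepG2 cells transiently transfected with multiplexed cis-regulated reporters and dosed 24 h. Gain- or loss-of-signal fitted versus DMSO negative control.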

[18] = target: CCAAT/enhancer-binding protein beta (Homo sapiens) (UniProt P17676); assay: ATG_C_EBP_CIS: Attagene CIS-FACTORIAL HepG2 Assay for human CCAAT/Enhancer Binding Protein (C/EBP) beta (AID 2282927); details: HepG2 Attagene cis-factorial transcription factor reporter; actives raise or lower the signal
Method in brief: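 Following a 24 h incubation with test chemical, transfected HepG2 cells yielded RNA whose reporter transcripts were quantified by RT-PCR and fluorescent capillary electrophoresis, with DMSO serving as baseline for bidirectional fitting.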

[19] = target: Aryl hydrocarbon receptor (Homo sapiens) (UniProt P35869); assay: ATG_Ahr_CIS: Attagene CIS-FACTORIAL HepG2 Assay for human Aryl Hydrocarbon Receptor (Ahr) (AID 2282930); details: HepG2 AhR cis-factorial reporter transcription; actives raise or lower the signal
Method in brief: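 Values derive from bidirectional fitting against DMSO negative control. Underlying signal: cis-element reporter mRNA in transiently transfected HepG2, harvested 24 h post-dose and measured by RT-PCR plus capillary electrophoresis.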

[20] = ATG_M_61_CIS: Attagene CIS-FACTORIAL HepG2 Assay for M61 Transcription Factor (Internal Marker) (AID 2282937); details: HepG2 Attagene CIS-FACTORIAL M61 internal marker reporter; actives raise or lower the signal
Method in brief: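 Fluorescence from labelled cDNA fragments, separated by capillary electrophoresis, quantifies reporter induction. HepG2 cells bearing transiently transfected cis-promoter MRTUs were incubated with test chemical for 24 h; DMSO defined baseline for gain/loss fitting.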

Measured: AC50

Hepatocyte nuclear factor 3-beta (Homo sapiens), sequence (Q9Y261 whole entry, looked up): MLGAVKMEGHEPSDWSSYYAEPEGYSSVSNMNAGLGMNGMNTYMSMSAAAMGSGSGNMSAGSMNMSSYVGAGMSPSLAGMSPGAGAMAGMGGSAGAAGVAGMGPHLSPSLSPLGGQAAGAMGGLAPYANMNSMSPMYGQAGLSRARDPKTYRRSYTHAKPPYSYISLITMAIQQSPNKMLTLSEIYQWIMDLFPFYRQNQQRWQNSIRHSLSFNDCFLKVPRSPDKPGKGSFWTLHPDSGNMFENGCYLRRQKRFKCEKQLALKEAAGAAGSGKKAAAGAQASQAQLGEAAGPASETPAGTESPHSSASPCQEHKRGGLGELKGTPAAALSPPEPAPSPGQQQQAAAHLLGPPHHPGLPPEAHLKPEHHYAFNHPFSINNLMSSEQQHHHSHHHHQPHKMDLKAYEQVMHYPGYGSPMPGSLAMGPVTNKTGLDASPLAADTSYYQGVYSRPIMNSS
Bile acid receptor (Homo sapiens), sequence (Q96RI1 whole entry, looked up): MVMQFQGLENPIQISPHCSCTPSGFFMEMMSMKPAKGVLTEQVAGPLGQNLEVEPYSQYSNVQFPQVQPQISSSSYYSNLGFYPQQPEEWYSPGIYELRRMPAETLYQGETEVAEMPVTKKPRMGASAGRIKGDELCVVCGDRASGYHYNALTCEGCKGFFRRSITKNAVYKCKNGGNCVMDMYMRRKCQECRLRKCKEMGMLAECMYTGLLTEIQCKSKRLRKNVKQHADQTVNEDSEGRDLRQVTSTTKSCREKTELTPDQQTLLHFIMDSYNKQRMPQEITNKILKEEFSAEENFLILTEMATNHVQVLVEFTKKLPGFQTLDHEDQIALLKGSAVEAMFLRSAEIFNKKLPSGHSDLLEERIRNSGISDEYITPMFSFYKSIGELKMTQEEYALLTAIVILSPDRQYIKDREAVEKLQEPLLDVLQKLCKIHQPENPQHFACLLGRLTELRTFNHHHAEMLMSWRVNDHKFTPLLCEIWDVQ
Aryl hydrocarbon receptor (Homo sapiens), sequence (P35869 whole entry, looked up): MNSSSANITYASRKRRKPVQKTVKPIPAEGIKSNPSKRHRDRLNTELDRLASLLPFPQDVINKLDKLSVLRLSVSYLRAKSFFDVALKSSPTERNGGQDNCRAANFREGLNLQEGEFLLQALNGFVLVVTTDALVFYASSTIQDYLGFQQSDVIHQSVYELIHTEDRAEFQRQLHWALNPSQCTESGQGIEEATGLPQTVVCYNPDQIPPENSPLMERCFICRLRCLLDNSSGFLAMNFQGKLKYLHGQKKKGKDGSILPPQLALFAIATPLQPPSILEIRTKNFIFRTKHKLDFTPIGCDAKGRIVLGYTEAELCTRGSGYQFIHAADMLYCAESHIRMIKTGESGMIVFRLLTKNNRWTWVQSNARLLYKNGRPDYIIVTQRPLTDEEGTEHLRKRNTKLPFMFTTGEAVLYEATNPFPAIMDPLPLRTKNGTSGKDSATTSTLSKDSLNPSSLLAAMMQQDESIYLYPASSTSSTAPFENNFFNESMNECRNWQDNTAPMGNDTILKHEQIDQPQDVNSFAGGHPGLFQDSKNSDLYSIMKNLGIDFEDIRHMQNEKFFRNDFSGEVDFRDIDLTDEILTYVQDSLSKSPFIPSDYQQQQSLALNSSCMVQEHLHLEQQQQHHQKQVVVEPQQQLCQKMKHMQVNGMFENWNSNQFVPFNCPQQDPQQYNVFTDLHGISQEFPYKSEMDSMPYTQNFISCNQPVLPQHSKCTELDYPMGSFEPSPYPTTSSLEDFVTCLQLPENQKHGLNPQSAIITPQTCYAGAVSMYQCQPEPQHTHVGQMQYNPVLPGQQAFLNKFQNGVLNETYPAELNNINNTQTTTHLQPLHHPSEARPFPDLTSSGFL
Transcription factor E2F1 (Homo sapiens), sequence (Q01094 whole entry, looked up): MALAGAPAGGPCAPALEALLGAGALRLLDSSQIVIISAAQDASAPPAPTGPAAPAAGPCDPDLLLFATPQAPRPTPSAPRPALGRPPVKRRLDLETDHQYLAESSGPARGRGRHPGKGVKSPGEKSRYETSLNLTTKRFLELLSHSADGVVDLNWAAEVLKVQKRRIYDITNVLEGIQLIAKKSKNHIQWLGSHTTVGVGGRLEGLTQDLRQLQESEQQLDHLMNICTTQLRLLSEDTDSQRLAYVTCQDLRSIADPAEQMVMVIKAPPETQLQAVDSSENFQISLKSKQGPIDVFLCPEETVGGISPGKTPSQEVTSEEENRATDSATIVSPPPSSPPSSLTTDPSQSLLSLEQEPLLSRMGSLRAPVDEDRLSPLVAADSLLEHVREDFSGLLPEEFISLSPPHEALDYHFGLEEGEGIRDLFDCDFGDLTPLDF
Retinoic acid receptor alpha (Homo sapiens), sequence (P10276 whole entry, looked up): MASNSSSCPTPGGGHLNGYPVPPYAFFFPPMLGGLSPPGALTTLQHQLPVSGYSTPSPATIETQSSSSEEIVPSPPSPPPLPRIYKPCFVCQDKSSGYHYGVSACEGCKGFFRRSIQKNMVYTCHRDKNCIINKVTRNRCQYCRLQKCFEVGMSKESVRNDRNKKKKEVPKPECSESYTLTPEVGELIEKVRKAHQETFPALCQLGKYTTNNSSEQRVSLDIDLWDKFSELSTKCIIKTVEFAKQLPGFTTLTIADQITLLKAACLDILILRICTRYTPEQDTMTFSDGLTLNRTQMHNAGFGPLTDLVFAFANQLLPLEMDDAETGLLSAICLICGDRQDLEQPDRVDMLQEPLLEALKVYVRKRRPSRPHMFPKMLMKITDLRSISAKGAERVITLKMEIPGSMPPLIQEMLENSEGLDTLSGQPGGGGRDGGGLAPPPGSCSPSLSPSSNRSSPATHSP
CCAAT/enhancer-binding protein beta (Homo sapiens), sequence (P17676 whole entry, looked up): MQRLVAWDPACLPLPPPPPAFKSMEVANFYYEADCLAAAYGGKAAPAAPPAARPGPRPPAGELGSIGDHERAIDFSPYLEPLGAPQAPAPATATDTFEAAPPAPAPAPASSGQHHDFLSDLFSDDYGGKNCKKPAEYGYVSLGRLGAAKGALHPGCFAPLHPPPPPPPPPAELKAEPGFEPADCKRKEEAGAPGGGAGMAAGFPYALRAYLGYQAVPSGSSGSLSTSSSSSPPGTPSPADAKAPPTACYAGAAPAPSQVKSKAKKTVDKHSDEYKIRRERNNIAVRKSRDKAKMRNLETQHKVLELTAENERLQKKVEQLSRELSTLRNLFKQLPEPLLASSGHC

CC1=NN(c2ccccc2)C(=O)C1
not listed: [18] | [19] | [20]
inactive: all other assays above

FC(F)(F)C(F)(F)C(F)(F)Br
not listed: [1] | [15] | [19] | [20]
inactive: all other assays above

C=C(c1ccc(C(=O)O)cc1)c1cc2c(cc1C)C(C)(C)CCC2(C)C
active: [2] 2.99 µM | [3] 11.4 µM | [7] 31 µM | [8] 19 µM | [9] 11.1 µM | [10] 34.1 µM | [11] 0.0545 µM | [16] 28.6 µM
inactive: [2] | [19] | [3] | [5] | [7] | [8] | [20] | [9] | [10] | [11] | [13] | [14] | [16]

NS(=O)(=O)O
not listed: [6] | [10] | [11] | [17] | [18] | [19] | [20]
inactive: all other assays above

N=C(N)c1ccc(OCCCCCOc2ccc(C(=N)N)cc2)cc1
active: [1] 781 nM | [2] 116 µM | [3] 0.813 µM | [5] 23.3 µM | [8] 137 µM | [9] 87.5 µM | [11] 23.2 µM
not listed: [6] | [17] | [18] | [19] | [20]
inactive: all other assays above

Cc1ccc2ccc3ccc(C)cc3c2c1
active: [19] 50.6 µM
not listed: [6] | [14] | [18]
inactive: all other assays above

COc1ccccc1NC(=O)c1cc2ccccc2cc1O
inactive: [3] | [4] | [6] | [7] | [20] | [10] | [11] | [13]
active: [1] 100000 nM | [2] 41.9 µM | [19] 0.0553 µM | [5] 26.1 µM | [8] 26.7 µM | [9] 52.9 µM | [12] 46.5 µM | [15] 41.1 µM | [16] 60.7 µM | [17] 68.8 µM

c1cc2cccc3c4cccc5cccc(c(c1)c23)c54
not listed: [15] | [18] | [19]
inactive: all other assays above

CCOCCOCC
not listed: [12] | [14] | [18]
inactive: all other assays above

CN(CCO)S(=O)(=O)C(F)(F)C(F)(F)C(F)(F)C(F)(F)C(F)(F)C(F)(F)C(F)(F)C(F)(F)F
not listed: [1] | [6] | [19]
inactive: all other assays above

C=CC(=C)CC/C=C(\C)CCC=C(C)C
not listed: [4] | [6] | [10] | [18] | [19] | [20]
inactive: all other assays above

CC(C)[C@@H]1CC[C@@H](C)C[C@H]1O
not listed: [10] | [11] | [12] | [18] | [20]
inactive: all other assays above

COC(=O)CC(C(C)=O)C(=O)OC (stereo not given)
not listed: [1] | [6] | [7] | [18]
inactive: all other assays above

NC(=NCCCCCCN=C(N)/N=C(\N)Nc1ccc(Cl)cc1)/N=C(\N)Nc1ccc(Cl)cc1
inactive: [1] | [2] | [3] | [5] | [8] | [20] | [9] | [10] | [11] | [13] | [14] | [15]
active: [1] 163 µM and 166 µM | [3] 49.5 µM | [5] 3.85 µM and 3.17 µM | [8] 26.8 µM and 23.9 µM | [9] 5.68 µM | [10] 26.1 µM | [11] 4.6 µM | [14] 22.9 µM

Cc1cc(Cc2cc(C)cc(C(C)(C)C)c2O)c(O)c(C(C)(C)C)c1
inactive: [4] | [5] | [8] | [20] | [10] | [11] | [15]
active: [2] 100 µM | [19] 55.6 µM | [3] 24.9 µM | [6] 11.4 µM | [9] 100 µM | [12] 79.4 µM | [13] 128 µM | [14] 51.4 µM | [16] 165 µM | [17] 169 µM
